Compound activity: PubChem BioAssay, The Scripps Research Institute Molecular Screening Center
ssDAF12 agonist: activates DAF-12 receptor from parasite S. stercoralis | AID 652126 | activation, % at 6.8 µM | HEK293 ssDAF-12/GRIP1 lit1-tk-luc reporter, luminescence; % of 3 µM dafachronic acid response | 370,000 compounds, 1% hits;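 active = activation above the mean over all tested compounds plus 3 SD, cut at about 0.9% in these data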
hgDAF12 agonist: activates the H. glycines DAF-12 receptor ligand-binding domain; HEK293 GAL4-hgDAF12 UAS-luciferase reporter, agonist luminescence; normalized to butyrate control; activation, % at 6.8 µM; 370,000 compounds, 1.8% hits; AID 687014;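 active = activation above a cutoff set at the mean of all screened compounds plus 3 SD, cut at about 10% in these data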
hcDAF12 agonist: H. contortus DAF-12 activation, primary screen; HEK293 hcDAF-12 lit1-tk-luc reporter, luminescence; 0% DMSO, 100% Δ7-dafachronic acid; activation, % at 6.8 µM; 370,000 compounds, 1.4% hits;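 active = activation above the mean of all tested compounds plus 3 SD, cut at about 5.5% in these data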
SMARCA2 activ: activators of SMARCA2 function. 370,000 compounds, 1% hits. MG213 cells, MMTV-luciferase reporter, dexamethasone, overnight. activation, % at 9.1 µM; in the data active = activation above about 7.8%
DAX1 inh: DAX1 (NR0B1) inhibition, primary screen. HEK293T StAR-luciferase reporter, SF-1/DAX-1 repression relief. inhibition, % at 6.8 µM. 370,000 compounds, 1.1% hits. AID 652010;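 active = inhibition above the mean over all tested compounds plus 3 SD, cut at about 3.6% in these data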;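 note: higher inhibition means more luminescence from relief of DAX-1 repression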
SMARCA2 conf: confirmation of SMARCA2 (BRM) function activators; shares compounds with SMARCA2 activ; MG213 cells, MMTV-luciferase with dexamethasone, luminescence, overnight; MG213 cells expressing E1A, Rb sequestered; DMSO wells 0%, reference activator 100%; activation, % at 9.1 µM; 3,500 compounds, 30% hits; AID 652260;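 active = activation above its plate's cutoff, the mean activation of tested wells plus 3 SD, cut at about 7.9% in these data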
VP16 Luc act: counter-screen for SMARCA2 activators: GAL4-VP16 luciferase reporter activation; shares compounds with SMARCA2 activ; HEK293 GAL4-VP16 pG5luc reporter, luciferase luminescence; scaled: DMSO wells 0%, SAHA wells 100%; activation, % at 9.1 µM; 3,500 compounds, 41% hits; AID 686939;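 active = activation above the solvent-only control well mean plus 3 SD, averaged across control plates, cut at about 5.2% in these data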
LXR ag: counter-screen for hcDAF-12 agonists: agonists of human LXR-beta. shares compounds with hcDAF12 agonist. HEK293 Gal4-LXR tk-luc reporter, luminescence, 24 h; normalized: DMSO 0%, positive control 100%. activation, % at 6.8 µM. 3,400 tested, under 10 active. AID 743027;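 active = mean percent activation of the reporter above a cutoff set as the average over tested compounds plus their standard deviation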
Target sequence (P55055 whole entry, looked up, the tested form may be a part): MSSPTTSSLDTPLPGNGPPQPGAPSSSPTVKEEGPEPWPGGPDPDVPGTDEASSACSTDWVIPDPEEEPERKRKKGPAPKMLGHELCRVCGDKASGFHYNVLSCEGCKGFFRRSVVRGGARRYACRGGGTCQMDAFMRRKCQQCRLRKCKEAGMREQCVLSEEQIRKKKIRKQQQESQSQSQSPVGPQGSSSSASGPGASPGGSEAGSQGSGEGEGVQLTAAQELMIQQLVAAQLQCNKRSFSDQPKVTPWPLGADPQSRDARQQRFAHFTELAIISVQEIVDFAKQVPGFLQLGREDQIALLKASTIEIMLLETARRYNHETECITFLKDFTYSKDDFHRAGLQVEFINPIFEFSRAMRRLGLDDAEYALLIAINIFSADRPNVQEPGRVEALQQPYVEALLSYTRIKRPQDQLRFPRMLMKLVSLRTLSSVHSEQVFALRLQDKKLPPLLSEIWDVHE
hcDAF12 ag: hcDAF-12 agonism, confirmation assay. HEK293 hcDAF-12 lit1-tk-luc reporter, luminescence; % of Δ7-dafachronic acid response. AID 743032. 3,400 compounds, 61% hits. activation, % at 6.8 µM. shares compounds with hcDAF12 agonist;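 active = mean activation across triplicate tests above the threshold derived from the earlier primary screen, cut at about 5.5% in these data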
hgDAF12 ag: confirmation of H. glycines DAF-12 agonists; shares compounds with hgDAF12 agonist; HEK293 GAL4-hgDAF12 luciferase reporter, agonist mode; percent of butyrate response; activation, % at 6.8 µM; 3,300 compounds, 80% hits; AID 743050;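 active = mean activation over triplicate wells above the hit cutoff derived from the earlier primary screen, cut at about 11% in these data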
LXR ag 2: LXR-beta agonism as DAF-12 counter-screen. shares compounds with hgDAF12 agonist. HEK293 Gal4-LXR luciferase reporter, 24 h. activation, % at 6.8 µM. 3,300 tested, under 10 active;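 active = mean activation of the triplicate above a set limit carried over from the primary screen, none filed active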
Large screens that a line does not name were inactive (follow-up assays come after a bar, where shown). Hits are enriched below; roughly 4.2% of the tested compounds scored in any of these assays.

CN(C)c1ccc(C2NC(=O)c3ccccc3N2)cc1 (stereo unspecified)	hgDAF12 agonist 14, hcDAF12 agonist 8.1 | LXR ag inactive | hcDAF12 ag 8.3 | hgDAF12 ag 20 | LXR ag 2 inactive
CC(=O)c1c(C)[nH]c(C(=O)Nc2ccc(F)c(F)c2F)c1C	none
O=C(Nc1nc2c(s1)C(=O)CCC2)c1ccccc1	hgDAF12 agonist 15.5, SMARCA2 activ 8.3 | SMARCA2 conf 9.7 | VP16 Luc act 12.0 | hgDAF12 ag 16.7 | LXR ag 2 inactive
Cc1c(C)n(CCCN(C)C)c2ncnc(NCc3ccccc3)c12	none
Cc1ccc(/C=C/c2ccc3cccc(O)c3n2)s1	ssDAF12 agonist 1.5, hgDAF12 agonist 18, hcDAF12 agonist 8.9 | LXR ag inactive | hcDAF12 ag 15 | hgDAF12 ag 16 | LXR ag 2 inactive
Cc1ccc(Cl)c(N/C=C/C(=O)c2ccccc2)c1	ssDAF12 agonist 2.9, hgDAF12 agonist 15, hcDAF12 agonist 13 | LXR ag inactive | hcDAF12 ag 16 | hgDAF12 ag 26 | LXR ag 2 inactive
Cc1cnc(NC(=O)C2COc3ccccc3O2)s1 (stereo unspecified)	hcDAF12 agonist 9.2 | LXR ag inactive | hcDAF12 ag 7.2
CCCN(CCC)Cc1cc(=O)oc2ccccc12	none
O=C(c1ccccc1)C12COc3ccccc3C1ON=C2c1ccccc1 (stereo unspecified)	none
O=C(CCNC(=O)c1ccc([N+](=O)[O-])cc1)Nc1ccc(F)cc1	none
Cc1ccccc1C(=O)NC(CC(C)C)C(=O)OCc1cc(=O)n2cc(Br)ccc2n1 (stereo unspecified)	hgDAF12 agonist 14, SMARCA2 activ 9.4 | SMARCA2 conf inactive | VP16 Luc act 8.8 | hgDAF12 ag 11 | LXR ag 2 inactive
Cc1cc(O)cc(=O)n1-c1cc(F)c(F)c(F)c1	none
COc1ccc(-n2cc3ccc([N+](=O)[O-])cc3n2)cc1	hgDAF12 agonist 21, hcDAF12 agonist 6.7 | LXR ag inactive | hcDAF12 ag 7.1 | hgDAF12 ag 19 | LXR ag 2 inactive
S=C(NCCc1ccccc1)NCCc1ccccc1	none
COc1ccc(OC)c(NC(=O)O[C@@H]2CC[C@@]34CCCN3C(=O)CCC[C@H]4C2)c1	none (no result: SMARCA2 activ, DAX1 inh)
COc1ccccc1N/C=C/c1onc(C)c1[N+](=O)[O-]	none
Fc1ccccc1-c1ccc(/C=N/Nc2nc3ccccc3[nH]2)o1	ssDAF12 agonist 3.4, hgDAF12 agonist 21, hcDAF12 agonist 13 | LXR ag inactive | hcDAF12 ag 13 | hgDAF12 ag 18 | LXR ag 2 inactive
O=C(O)c1ccc(/C=C2\CCCc3c2nc2ccccc2c3C(=O)O)cc1	none
N#C/C(=C/c1cccs1)c1nc2ccccc2[nH]1	hgDAF12 agonist 18, hcDAF12 agonist 6.8, SMARCA2 activ 9.3 | SMARCA2 conf 24 | VP16 Luc act inactive | LXR ag inactive | hcDAF12 ag 8.4 | hgDAF12 ag 14 | LXR ag 2 inactive
CCCCN(C)C(=O)c1cc2cc3ccc(OC)cc3nc2s1	hgDAF12 agonist 17, hcDAF12 agonist 7.0 | LXR ag inactive | hcDAF12 ag 7.1 | hgDAF12 ag 16 | LXR ag 2 inactive
NS(=O)(=O)c1ccc(N/C=C\C(=O)c2ccc(F)cc2)cc1	hgDAF12 agonist 16, hcDAF12 agonist 6.7, DAX1 inh 4.2 | LXR ag inactive | hcDAF12 ag inactive | hgDAF12 ag 13 | LXR ag 2 inactive
CC1=NN(C(=O)c2nn(C)cc2Br)C(O)(C(F)(F)F)C1 (stereo unspecified)	hcDAF12 agonist 8.9 | LXR ag inactive | hcDAF12 ag inactive
O=C(Nc1ccc(Cl)cc1)Nc1ccccc1C(=O)N1CCCC1	none
CCc1ccccc1Nc1nc(-c2cccnc2)cs1	none
Cc1nc(NC(=O)c2ccc3c(c2)OCO3)ccc1Br	hgDAF12 agonist 15.8, SMARCA2 activ 8.6 | SMARCA2 conf inactive | VP16 Luc act 13.8 | hgDAF12 ag 13.8 | LXR ag 2 inactive
CC(=O)C1=CCC(c2ccccc2)N(S(=O)(=O)c2ccccc2)C1 (stereo unspecified)	none
C(=N\Nc1nc2ccccc2[nH]1)/c1ccccn1	none
COc1ccc(-c2noc(CCC(=O)N3CCN(c4cccc(OC)c4)CC3)n2)cc1	none
Brc1ccc(-c2nnc(-c3cccc(Br)c3)o2)cc1	none
CC(=O)Nc1ccc2nc(NC(=O)c3cccs3)sc2c1	ssDAF12 agonist 1.8, hgDAF12 agonist 21.0, hcDAF12 agonist 6.7, SMARCA2 activ 9.1, DAX1 inh 4.2 | SMARCA2 conf 8.7 | VP16 Luc act 9.8 | LXR ag inactive | hcDAF12 ag 9.2 | hgDAF12 ag 12.8 | LXR ag 2 inactive
Cc1cc(C(=O)Nc2cnc3ccccc3c2)ccc1[N+](=O)[O-]	hgDAF12 agonist 15, SMARCA2 activ 9.3 | SMARCA2 conf inactive | VP16 Luc act 8.5 | hgDAF12 ag 17 | LXR ag 2 inactive
COc1ccc2c(c1)CC/C(=C/c1ccco1)C2=O	hgDAF12 agonist 15.6, hcDAF12 agonist 8.6, SMARCA2 activ 19.6, DAX1 inh 4.2 | SMARCA2 conf inactive | VP16 Luc act 12.3 | LXR ag inactive | hcDAF12 ag 6.2 | hgDAF12 ag 15.7 | LXR ag 2 inactive
O=C(Nc1ccc(Cl)cn1)c1ccccc1F	ssDAF12 agonist 1.2, hgDAF12 agonist 15, hcDAF12 agonist 6.6 | LXR ag inactive | hcDAF12 ag 7.8 | hgDAF12 ag 18 | LXR ag 2 inactive
COCc1nnc(NC(=O)c2ccc(OC)cc2OC)s1	hgDAF12 agonist 15, hcDAF12 agonist 6.8 | LXR ag inactive | hcDAF12 ag inactive | hgDAF12 ag 12 | LXR ag 2 inactive
COc1ccc2nc(N(CCN(C)C)C(=O)c3ccc4ncsc4c3)sc2c1	hgDAF12 agonist 14, hcDAF12 agonist 6.0, SMARCA2 activ 10, DAX1 inh 3.9 | SMARCA2 conf 13 | VP16 Luc act 9.4 | hgDAF12 ag 19 | LXR ag 2 inactive
